Measured values taken from PubChem BioAssay (NCI).
Compounds without any hit were thinned out: in the full panel of roughly 79,000, 15% have a hit. No stated cut-off is given here; in the data, active means growth inhibition above about 70%; inactive means the rest.

Experiments:
[1] = NCI Yeast Anticancer Drug Screen. Data for the rad50 strain (AID 155);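 further: 0% = growth of vehicle-only cultures of the same strain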; settings: S. cerevisiae rad50 strain growth inhibition; at 50.0 µM; stronger effect = higher value
In short: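 A DNA repair-deficient yeast mutant serves as the test organism; compound-induced growth inhibition is calculated against vehicle-treated cells.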

[2] = NCI Yeast Anticancer Drug Screen. Data for the mec2-1 strain (AID 157); settings: S. cerevisiae mec2-1 strain, at 50.0 µM, stronger effect = higher value
In short: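 Strain: mec2-1 (DNA repair/cell cycle alteration). Compound exposure, then growth measured; inhibition expressed relative to vehicle.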

[3] = NCI Yeast Anticancer Drug Screen. Data for the sgs1 mgt1 strain (AID 161);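 further: 0% = growth of cultures given vehicle only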; settings: S. cerevisiae sgs1 mgt1 strain, at 50.0 µM, stronger effect = higher value
In short: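 Genetically altered yeast, compound exposure, growth inhibition relative to vehicle.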

[4] = NCI Yeast Anticancer Drug Screen. Data for the cln2 rad14 strain (AID 165);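 further: 0% = growth equal to vehicle treated cultures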; settings: S. cerevisiae cln2 rad14 strain, at 50.0 µM, stronger effect = higher value
In short: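 Compounds are applied to the cln2 rad14 yeast strain, and growth is then compared with that of vehicle-treated cultures to give inhibition.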

[5] = NCI Yeast Anticancer Drug Screen. Data for the bub3 strain (AID 167); settings: S. cerevisiae bub3 mutant strain, at 50.0 µM, stronger effect = higher value
In short: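 Inhibition values come from growth of compound-treated mutant yeast normalised to vehicle-treated controls.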

[6] = NCI Yeast Anticancer Drug Screen. Data for the mlh1 rad18 strain (AID 175); settings: S. cerevisiae mlh1 rad18 strain growth inhibition; at 50.0 µM; stronger effect = higher value
In short: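 Read-out is yeast growth inhibition, calculated against vehicle-only controls. The compound was applied to a strain engineered with DNA damage repair alterations.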

Measured: growth inhibition

O=C(O)C1=CC(c2ccccc2O)=NCCN1
inactive: [1] -20.8% | [2] -0.75% | [3] 0.7% | [4] -34.6% | [5] -4.1% | [6] 3.6%

COc1ccc2c(c1OC)C(=O)C2
inactive: [1] -21.1% | [2] 12.1% | [3] -20.9% | [4] 9% | [5] -16.8% | [6] -2.35%

O=C(O)COc1cc(Cl)cc(F)c1Cl
inactive: [1] -23.6% | [2] 4.1% | [3] -9.4% | [4] -33.2% | [5] -7.85% | [6] -2.55%

CS(=O)(=O)OC1CCCSc2ccccc21 (stereo unspecified)
inactive: [1] 8.8% | [2] 2% | [3] -14.4% | [4] -8.2% | [5] 16.7% | [6] -25.4%

Cc1cc2ccccc2[nH]1
inactive: [1] 33.9% | [2] -15.3% | [3] -3.65% | [4] 3.1% | [5] 2.75% | [6] 10%

NC(CCCNc1nc(O)c(-c2ccccc2)c(=O)[nH]1)C(=O)O (stereo unspecified)
inactive: [1] -12.9% | [2] -24.4% | [3] -10.7% | [4] -44% | [5] -10.3% | [6] -3.55%

Nc1cc(C(F)(F)F)ccc1[N+](=O)[O-]
inactive: [1] 14.2% | [2] -10.2% | [3] 8% | [4] -7.25% | [5] 8.85% | [6] 22.4%

CC1=CC(=O)OC(=O)/C1=C/c1ccc(N(C)C)cc1
inactive: [1] -11.2% | [2] 33.8% | [3] -7.65% | [4] 19.7% | [5] 23% | [6] -9.4%

O=C1c2cccc3cccc(c23)C(=O)N1C(Cc1ccccc1)c1ccccc1 (stereo unspecified)
inactive: [1] -15.5% | [2] -49.4% | [3] -15.1% | [4] -4.2% | [5] -37.8% | [6] -31.1%

NC(=O)c1ccc2c(ccc3ccccc32)c1
inactive: [1] 48.5% | [2] 4.75% | [3] 5.05% | [4] -36% | [5] -1.8% | [6] -2.75%

CC(=O)/C(C)=C\C1C(C)=CCCC1(C)C (stereo unspecified)
inactive: [1] -4.5% | [2] -33.4% | [3] -27.8% | [4] -23.3% | [5] -14.8% | [6] -5.85%

CC(=O)Nc1cc(Cl)cc2c1[nH]c(=O)c1ccccc12
inactive: [1] 9.75% | [2] 5.35% | [3] -2% | [4] -7% | [5] 9.25% | [6] 1.05%

C=C(C)C1CC=C(C)/C(=N\O)C1 (stereo unspecified)
inactive: [1] -5.15% | [2] -9.9% | [3] -17.4% | [4] 3.05% | [5] 15% | [6] -5.6%

CCc1cccc(CC)c1NC1=CC(=O)C(=O)c2ccccc21
inactive: [1] 22.4% | [2] 11.4% | [3] 10% | [4] 18.8% | [5] 34.2% | [6] 18.2%

C/C(=N/NC(=O)NN)c1cccc(O)c1
inactive: [1] 3.1% | [2] -11.8% | [3] -16.6% | [4] 2.15% | [5] -4.5% | [6] -19.2%

N#C/C(=C\c1ccc(Cl)cc1)C(=O)N/N=C/c1ccc(Cl)cc1
inactive: [1] 24.6% | [2] 27.1% | [3] 33% | [4] 1.35% | [5] 5.75% | [6] 27.9%

Cc1ccc(S(=O)CC(Cl)c2ccccc2)cc1 (stereo unspecified)
inactive: [1] -26.6% | [2] 4.2% | [3] 13.2% | [4] 56% | [5] 14.3% | [6] 21.1%

Nc1cccc2c(O)cc(S(=O)(=O)O)cc12
inactive: [1] -1.35% | [2] -19.2% | [3] 7.6% | [4] -10.7% | [5] -0.4% | [6] 21.6%

OCCN(CCO)c1ccc2c(c1)Cc1cc(Br)ccc1-2
inactive: [1] 1.25% | [2] 6% | [3] -4.35% | [4] -2.7% | [5] 22.5% | [6] 5.15%

CCNC(=O)Nc1nc2ccccc2s1
inactive: [1] -27.8% | [2] -13% | [3] 1.75% | [4] -90.7% | [5] -23.8% | [6] -21.4%

N#Cc1nc(/C=C/c2nc(C#N)c(N)o2)oc1N
inactive: [1] -34.5% | [2] -28.7% | [3] -5.25% | [4] 9.25% | [5] 8.4% | [6] -0.95%

Cc1nc2c(N3CCCCC3)ncnc2o1
inactive: [1] 7.3% | [2] -0.85% | [3] -6.15% | [4] -28.7% | [5] -13.8% | [6] 4.05%

CC(=O)[C@@]1(O)CC[C@H]2[C@@H]3C[C@H](C)C4=CC(=O)CC[C@]4(C)[C@H]3[C@@H](O)C[C@@]21C
inactive: [1] -27.9% | [2] -8.8% | [3] -19.1% | [4] -36.2% | [5] 12.7% | [6] -22.4%

Cc1nnc2n1N=C(c1ccc(-c3ccc([N+](=O)[O-])cc3)o1)CS2
inactive: [1] 10.7% | [2] 3.1% | [3] -1.75% | [4] 12.1% | [5] -25.8% | [6] 10.8%

Cc1cnc2nc(C)c(C)nc2n1
inactive: [1] 12.3% | [2] 1.55% | [3] 2.35% | [4] -0.95% | [5] -0.85% | [6] 4.95%

OCC1CC1c1ccccc1 (stereo unspecified)
inactive: [1] -4.75% | [2] -0.65% | [3] -6.4% | [4] 10.5% | [5] 10.7% | [6] 5.55%

COC1OC(COC(=O)c2ccccc2)C(SC(=O)c2ccccc2)C1OC(=O)c1ccccc1 (stereo unspecified)
inactive: [1] -21.1% | [2] -1.35% | [3] -32.5% | [4] -2% | [5] -1.4% | [6] -12.5%

CCCCOB(OCCCC)OCCCC
inactive: [1] 6.1% | [2] -3.25% | [3] -12.6% | [4] 11.8% | [5] -1.65% | [6] -21.9%

CCOC(=O)CCc1nc2ccccc2[nH]1
inactive: [1] 0.6% | [2] -0.6% | [3] -0.3% | [4] 3.7% | [5] 0.5% | [6] -4.25%

CCOC(=O)c1c2cccccc-2nc1Nc1cccc2c(C)ccnc12
inactive: [1] 11.7% | [2] -21% | [3] -2.8% | [4] 9.7% | [5] -16.1% | [6] 5.55%

Clc1ccc(CSc2cnnc(SCc3ccc(Cl)cc3)c2SCc2ccc(Cl)cc2)cc1
inactive: [1] -11.4% | [2] 15.2% | [3] -10.9% | [4] -60% | [5] -3.75% | [6] -30.4%

CCc1ccccc1NC(C)=O
inactive: [1] -4.75% | [2] -16.4% | [3] -8.7% | [4] -5.2% | [5] 0.25% | [6] -12.7%

C1CCN(c2nsc(N3CCCCC3)n2)CC1
inactive: [1] -13.7% | [2] -5.15% | [3] 2.95% | [4] -52.1% | [5] -14.6% | [6] 18.2%

CC12CCC(=O)C=C1CCC1C2C(O)CC2(C)C1CCC2(O)C(=O)COC(=O)C1C2C=CC(C2)C1C(=O)O (stereo unspecified)
inactive: [1] 24.1% | [2] 9.45% | [3] 25% | [4] 12.1% | [5] -6.85% | [6] 25.1%

O=S1(=O)COc2ccccc2-c2ncncc21
inactive: [1] 10.2% | [2] -9.85% | [3] -2.35% | [4] 31.2% | [5] -2.6% | [6] -11.8%

C=CCCCCCCCCCOC=O
inactive: [1] -12.1% | [2] -5.2% | [3] 1.25% | [4] -19.8% | [5] 34.3% | [6] 3.2%

CS(=O)(=O)Oc1ncc(Cl)cc1Cl
inactive: [1] -15.4% | [2] 2% | [3] -1.85% | [4] 14.5% | [5] 1.35% | [6] -8.1%

CC(=O)CC(=O)Nc1ccc(C)c(C)c1
inactive: [1] -4.6% | [2] 2.15% | [3] 10% | [4] 7.95% | [5] 40% | [6] 12.5%

Cc1ccc(S(=O)(=O)N/N=C/c2ccccc2)cc1
inactive: [1] 5.7% | [2] -0.5% | [3] 3.2% | [4] -27.6% | [5] 8.7% | [6] 7.35%

Cc1nc2nc[nH]n2c1N=Nc1ccccc1
inactive: [1] -28.3% | [2] -2.55% | [3] -9.5% | [4] -13% | [5] 7.5% | [6] 9.5%

CCCCCCCCCCCCCC(=O)OCCN(C)C
inactive: [1] 4.1% | [2] -2.6% | [3] 7.7% | [4] -32.6% | [5] -14.4% | [6] -12.4%
